# Several values for one entry are separate records, joined by “and”; a condition that tells them apart may be missing. Equal entries are not always repeated. Inconclusive results are not listed. Activity calls are given as the source filed them. Unless noted, no rule for the calls is given here.
# Assays:
# [1] = Cy5 fluorescence interference with SSB-bound oligo, artefact control for HCV NS3 helicase inhibitor project, biochemical, NIH Clinical Collection, E. coli SSB (AID 743268)
# [2] = test system: Hepatitis C virus NS3 helicase; experiment: HCV NS3 helicase inhibitors, primary screen, biochemical, fluorescence polarization, NIH Clinical Collection (AID 743270); settings: NS3 helicase binding to Cy5-dT15 DNA, stronger effect = higher value, concentration not given here
# [3] = biological target: Single-stranded DNA-binding protein (Escherichia coli (strain K12)) (UniProt P0AGE0); experiment: E. coli SSB displacement from DNA, counter-screen for HCV NS3 helicase inhibitor project, biochemical, fluorescence polarization, NIH Clinical Collection (AID 743271; in the data active = inhibition above about 28%); settings: stronger effect = higher value, concentration not given here
# [4] = fluorescence interference in NS3h assay format, artefact control for HCV NS3 helicase inhibitor project, biochemical, NIH Clinical Collection (AID 743272); settings: fluorescence interference counterscreen, stronger effect = lower value;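 also: HCV NS3 helicase with a Cy5 labelled single stranded DNA probe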
# [5] = test system: Neuropilin-2 / VEGF-C interaction (human); experiment: inhibitors of NRP2–VEGF-C binding, biochemical, microplate binding format, z-score (AID 743281); settings: microplate NRP2/VEGF-C binding assay; stronger effect = lower value
# [6] = modulation of C. elegans fzo-1 (AID 1259413);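 also: fzo-1 mutant C. elegans worms in liquid wells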; settings: C. elegans fzo-1 modulator screen, mean read-out; stronger effect = higher value
# F380Y/beta1 = experiment: modulators of BK channel variants, profiling panel, selectivity assay, cell-based, U2OS BacMam, thallium flux, beta subunits (AID 1259406;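 active = thallium flux through the channel raised or lowered by more than 3 SD from vehicle-only wells, actives on both sides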;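 also: initial slope of Thallos dye fluorescence rise after thallium is added; log ratio against the mean of 0.3% DMSO vehicle wells on the same plate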); settings: at 30 µM
# F380Y/beta4 = experiment: as above; settings: at 30 µM
# R275C/beta4 = experiment: as above; settings: at 30 µM
# R275C/Slo1WT/beta2 = experiment: as above; settings: at 30 µM
# [7] = reducers of polyQ inclusions in PC12 cells, cell-based, NGF-treated PC12, GFPQ80 (AID 1614); settings: PC12 NGF-treated GFP-polyQ80 inclusion reduction;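 also: lower means fewer inclusions and 0 means no inclusions at all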
# [8] = growth inhibition of DIPG glioma cells, dose response, cell-based, SU-DIPG-XVII, MIPE5.0, CellTiter-Glo, qHTS (AID 1347060; cut-off not given, nearly all actives have AC50 up to about 26 µM;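 as to AC50: cells exposed to compound for 48 hours before viability readout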); settings: SU-DIPG-XVII viability, CellTiter-Glo ATP luminescence
# [9] = growth inhibition of DIPG glioma cells, dose response, cell-based, SU-DIPG-XIII, MIPE4.0, CellTiter-Glo, qHTS (AID 1347061; cut-off not given, nearly all actives have AC50 up to about 37 µM;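 also: cells exposed to compound for 48 hours before readout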); settings: SU-DIPG-XIII viability, CellTiter-Glo ATP luminescence
# [10] = growth inhibition of DIPG glioma cells, dose response, cell-based, SU-DIPG-IV, MIPE4.0, CellTiter-Glo, qHTS (AID 1347063; cut-off not given, nearly all actives have AC50 up to about 30 µM;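 also: compound exposure lasted 48 hours before the viability readout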); settings: SU-DIPG-IV viability, CellTiter-Glo ATP luminescence
# [11] = SU-DIPG-VI glioma cell viability, MIPE4.0 library, CellTiter-Glo luminescence, qHTS (AID 1347066; cut-off not given, nearly all actives have AC50 up to about 30 µM;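 also: cells exposed to compound for 48 hours before readout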); settings: CellTiter-Glo ATP luminescence
# [12] = JHH-DIPG-1 glioma cell viability, MIPE5.0 library, CellTiter-Glo luminescence, qHTS (AID 1347067; cut-off not given, nearly all actives have AC50 up to about 26 µM;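 also: cells exposed to compound for 48 hours before readout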); settings: JHH-DIPG-1 glioma viability, CellTiter-Glo ATP luminescence
# [13] = SU-DIPG-XXV glioma cell viability, MIPE5.0 library, qHTS (AID 1347068; cut-off not given, nearly all actives have IC50 up to about 30 µM;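 as to IC50: cells exposed to compound for 48 hours before viability readout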)
# [14] = growth inhibition of DIPG glioma cells, dose response, cell-based, SU-DIPG-XIII, MIPE5.0, CellTiter-Glo, qHTS (AID 1347064; cut-off not given, nearly all actives have AC50 up to about 23 µM); settings: SU-DIPG-XIII viability, CellTiter-Glo ATP luminescence
# [15] = biological target: ATP-dependent translocase ABCB1 (Homo sapiens) (UniProt P08183); experiment: MDR1 (ABCB1) efflux transporter inhibition, cell-based (AID 377; in the data active = fluorescence slope change above about 50%); settings: MDR1-expressing cells, fluorescent substrate accumulation slope; stronger effect = higher value; concentration not given here
# [16] = ICB984 medulloblastoma cell growth inhibition, synergistic combos for chromothripsis tumors, cisplatin or BGB combos (AID 1671451); settings: ICB984 medulloblastoma cells, drug combinations, stronger effect = higher value;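 also: cells exposed for 96 hours before readout; 0% = vehicle DMSO and 100% = killing by high DMSO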
# Sequence of ATP-dependent translocase ABCB1 (Homo sapiens) (P08183 whole entry, looked up): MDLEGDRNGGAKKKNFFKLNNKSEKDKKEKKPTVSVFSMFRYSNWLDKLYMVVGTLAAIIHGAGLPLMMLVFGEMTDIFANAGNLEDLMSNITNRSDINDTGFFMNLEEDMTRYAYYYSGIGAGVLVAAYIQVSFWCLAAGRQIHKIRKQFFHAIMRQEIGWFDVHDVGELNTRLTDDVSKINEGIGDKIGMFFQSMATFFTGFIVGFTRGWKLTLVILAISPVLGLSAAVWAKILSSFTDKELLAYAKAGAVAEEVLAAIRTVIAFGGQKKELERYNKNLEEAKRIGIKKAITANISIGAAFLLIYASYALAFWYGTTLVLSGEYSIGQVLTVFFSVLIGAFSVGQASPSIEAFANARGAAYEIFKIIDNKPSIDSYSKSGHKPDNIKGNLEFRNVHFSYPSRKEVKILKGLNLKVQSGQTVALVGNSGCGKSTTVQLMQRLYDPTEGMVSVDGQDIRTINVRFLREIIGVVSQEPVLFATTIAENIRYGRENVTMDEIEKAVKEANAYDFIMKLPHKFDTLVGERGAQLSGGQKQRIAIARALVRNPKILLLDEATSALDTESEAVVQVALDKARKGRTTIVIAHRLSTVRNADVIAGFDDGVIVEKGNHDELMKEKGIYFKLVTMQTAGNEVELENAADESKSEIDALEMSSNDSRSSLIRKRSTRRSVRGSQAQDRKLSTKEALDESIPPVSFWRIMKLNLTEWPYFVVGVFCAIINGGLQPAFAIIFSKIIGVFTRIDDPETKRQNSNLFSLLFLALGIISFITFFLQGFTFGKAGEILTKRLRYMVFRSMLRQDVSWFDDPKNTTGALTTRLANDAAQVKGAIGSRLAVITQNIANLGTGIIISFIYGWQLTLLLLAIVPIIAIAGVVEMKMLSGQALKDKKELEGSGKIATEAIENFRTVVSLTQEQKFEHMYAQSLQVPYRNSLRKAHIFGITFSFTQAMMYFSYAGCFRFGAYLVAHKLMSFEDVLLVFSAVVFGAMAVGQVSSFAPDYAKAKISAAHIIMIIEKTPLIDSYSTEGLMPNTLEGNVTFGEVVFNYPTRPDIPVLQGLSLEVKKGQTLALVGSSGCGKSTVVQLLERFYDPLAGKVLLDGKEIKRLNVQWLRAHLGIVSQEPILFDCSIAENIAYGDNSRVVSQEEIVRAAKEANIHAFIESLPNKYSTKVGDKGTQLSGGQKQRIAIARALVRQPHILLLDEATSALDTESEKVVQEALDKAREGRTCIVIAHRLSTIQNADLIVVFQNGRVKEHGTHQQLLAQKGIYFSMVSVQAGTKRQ
compound,measurement,setting,value
c1ccc2c(c1)Nc1ccccc1S2,fluorescence ratio,[1],0.96 (inactive)
same,inhibition,[2],1.53% (inactive)
same,inhibition,[3],5.12% (inactive)
same,fluorescence ratio,[4],0.95 (inactive)
same,z-score,[5],0.0903 (inactive)
same,mean signal,[6],265 (inactive)
same,log fold change Tl+ flux,F380Y/beta1,0.0323 (inactive)
same,log fold change Tl+ flux,F380Y/beta4,-0.0296 (inactive)
same,log fold change Tl+ flux,R275C/beta4,-0.0162 (inactive)
same,log fold change Tl+ flux,R275C/Slo1WT/beta2,0.00584 (inactive)
NC1=NC(=O)C(c2ccccc2)O1 (stereo not given),fluorescence ratio,[1],1.02 (inactive)
same,inhibition,[2],2.77% (inactive)
same,inhibition,[3],1.44% (inactive)
same,fluorescence ratio,[4],0.93 (inactive)
same,z-score,[5],-1.08 (inactive)
same,mean signal,[6],245 (inactive)
same,log fold change Tl+ flux,F380Y/beta1,-0.0441 (inactive)
same,log fold change Tl+ flux,F380Y/beta4,0.00709 (inactive)
same,log fold change Tl+ flux,R275C/beta4,-0.0245 (inactive)
same,log fold change Tl+ flux,R275C/Slo1WT/beta2,0.0857 (active)
CN1C(=O)CN=C(c2ccccc2)c2cc([N+](=O)[O-])ccc21,fluorescence ratio,[1],1.07 (inactive)
same,inhibition,[2],5.94% (inactive)
same,inhibition,[3],1.44% (inactive)
same,fluorescence ratio,[4],1.04 (inactive)
same,z-score,[5],-0.553 (inactive)
same,mean signal,[6],228 (inactive)
same,log fold change Tl+ flux,F380Y/beta1,-0.0526 (inactive)
same,log fold change Tl+ flux,F380Y/beta4,0.0228 (inactive)
same,log fold change Tl+ flux,R275C/beta4,0.0115 (inactive)
same,log fold change Tl+ flux,R275C/Slo1WT/beta2,0.0318 (inactive)
O=C(O)C(Cl)Cl,fluorescence ratio,[1],0.97 (inactive)
same,inhibition,[2],-0.4% (inactive)
same,inhibition,[3],0.67% (inactive)
same,fluorescence ratio,[4],0.96 (inactive)
same,z-score,[5],0.208 (inactive)
same,mean signal,[6],259 (inactive)
same,log fold change Tl+ flux,F380Y/beta1,-0.0051 (inactive)
same,log fold change Tl+ flux,F380Y/beta4,-0.0155 (inactive)
same,log fold change Tl+ flux,R275C/beta4,-0.0167 (inactive)
same,log fold change Tl+ flux,R275C/Slo1WT/beta2,-0.0385 (inactive)
COc1ccc(C(=O)N2CCCC2=O)cc1,inclusion score,[7],2
same,outcome,[8],inactive
same,outcome,[9],inactive
same,outcome,[10],inactive
same,outcome,[11],inactive
same,outcome,[12],inactive
same,outcome,[13],inactive
CN[C@@H]1C[C@@H](c2ccc(Cl)c(Cl)c2)c2ccccc21,fluorescence ratio,[1],0.98 (inactive)
same,inhibition,[2],-3.56% (inactive)
same,inhibition,[3],-3.95% (inactive)
same,fluorescence ratio,[4],0.97 (inactive)
same,z-score,[5],0.266 (inactive)
same,mean signal,[6],207 (inactive)
NN=C(N)N,outcome,[8],inactive
same,outcome,[14],inactive
same,outcome,[12],inactive
same,outcome,[13],inactive
CC(C)c1cccc(C(C)C)c1O,fluorescence ratio,[1],0.96 (inactive)
same,inhibition,[2],-1.36% (inactive)
same,inhibition,[3],4.1% (inactive)
same,fluorescence ratio,[4],0.87 (inactive)
same,mean signal,[6],226 (inactive)
same,outcome,[8],inactive
same,outcome,[10],inactive
same,outcome,[14],inactive
same,outcome,[11],inactive
same,outcome,[12],inactive
same,outcome,[13],inactive
same,log fold change Tl+ flux,F380Y/beta1,-0.0717 (inactive)
same,log fold change Tl+ flux,F380Y/beta4,-0.00471 (inactive)
same,log fold change Tl+ flux,R275C/beta4,-0.0411 (inactive)
same,log fold change Tl+ flux,R275C/Slo1WT/beta2,-0.0465 (inactive)
C#CCN(C)[C@H](C)Cc1ccccc1,fluorescence slope change,[15],-18.7% (inactive)
same,fluorescence ratio,[1],0.95 (inactive) and 0.99 (inactive)
same,inhibition,[2],-5.15% (inactive) and -7.73% (inactive)
same,inhibition,[3],2.21% (inactive) and -4.29% (inactive)
same,fluorescence ratio,[4],0.9 (inactive) and 0.99 (inactive)
same,z-score,[5],-0.865 (inactive)
same,mean signal,[6],258 (inactive)
same,outcome,[8],inactive
same,outcome,[9],inactive
same,outcome,[10],inactive
same,outcome,[14],inactive
same,outcome,[12],inactive
same,outcome,[13],inactive
same,log fold change Tl+ flux,F380Y/beta1,0.0474 (inactive)
same,log fold change Tl+ flux,F380Y/beta4,0.0201 (inactive)
same,log fold change Tl+ flux,R275C/beta4,-0.0396 (inactive)
same,log fold change Tl+ flux,R275C/Slo1WT/beta2,-0.00101 (inactive)
CN1C(=O)COc2c(C(=O)NC3CN4CCC3CC4)cc(Cl)cc21 (stereo not given),fluorescence ratio,[1],1.03 (inactive)
same,inhibition,[2],2.77% (inactive)
same,inhibition,[3],3.75% (inactive)
same,fluorescence ratio,[4],1.02 (inactive)
same,z-score,[5],0.29 (inactive)
same,mean signal,[6],219 (inactive)
same,outcome,[8],inactive
same,outcome,[9],inactive
same,outcome,[10],inactive
same,outcome,[14],inactive
same,outcome,[13],inactive
same,log fold change Tl+ flux,F380Y/beta1,0.0287 (inactive)
same,log fold change Tl+ flux,F380Y/beta4,0.0243 (inactive)
same,log fold change Tl+ flux,R275C/beta4,-0.016 (inactive)
same,log fold change Tl+ flux,R275C/Slo1WT/beta2,-0.0098 (inactive)
CCCC(C)C1(CC)C(=O)N=C(S)NC1=O (stereo not given),inclusion score,[7],2
Cc1cccc(C)c1NC(=O)CN1CCCC1=O,outcome,[9],inactive
same,outcome,[10],inactive
same,outcome,[14],inactive
same,outcome,[12],inactive
same,outcome,[13],inactive
NCC1(CC(=O)O)CCCCC1,fluorescence slope change,[15],23.2% (inactive)
same,outcome,[8],inactive
same,outcome,[9],inactive
same,outcome,[10],inactive
same,outcome,[14],inactive
same,outcome,[11],inactive
same,outcome,[13],inactive
COc1ccc(C(=O)c2c(C)n(CCN3CCOCC3)c3ccccc23)cc1,outcome,[9],inactive
same,outcome,[10],inactive
same,outcome,[11],inactive
same,AC50,[12],16.6 µM (active)
COc1ccc(CN2CCNCC2)c(OC)c1OC,fluorescence slope change,[15],2.5% (inactive)
C[C@]12CC[C@H](O)CC1=CC[C@@H]1[C@@H]2CC[C@]2(C)C(=O)CC[C@@H]12,fluorescence ratio,[1],0.94 (inactive)
same,inhibition,[2],0.66% (inactive)
same,inhibition,[3],-2.76% (inactive)
same,fluorescence ratio,[4],0.97 (inactive)
same,outcome,[8],inactive
same,outcome,[9],inactive
same,outcome,[10],inactive
same,outcome,[14],inactive
same,outcome,[11],inactive
same,outcome,[12],inactive
same,outcome,[13],inactive
Cn1c(CCCC(=O)O)nc2cc(N(CCCl)CCCl)ccc21,AC50,[8],20.9 µM (active)
same,outcome,[14],inactive
same,outcome,[11],inactive
same,outcome,[13],inactive
same,inhibition,"[16]; BGB IC20 combo, at 0.005 µM",6.09%
same,inhibition,"[16]; BGB IC40 combo, at 0.005 µM",-55.7%
same,inhibition,"[16]; BGB IC40 combo, at 0.05 µM",-19.6%
same,inhibition,[16]; at 0.5 µM,-15.5% (inactive)
same,inhibition,"[16]; cisplatin combo, at 0.05 µM",-19.6%
same,inhibition,"[16]; cisplatin combo, at 0.5 µM",-24.4%
same,inhibition,"[16]; cisplatin combo, at 5 µM",-46.7%
same,inhibition,"[16]; measured here: 5 uM single agent, at 5 µM",-9.28%
Fc1ccc(C(OCCN2CCN(CCCc3ccccc3)CC2)c2ccc(F)cc2)cc1,fluorescence slope change,[15],119% (active)
same,AC50,[8],14.8 µM (active)
same,AC50,[9],20.9 µM (active)
same,AC50,[10],13.2 µM (active)
same,AC50,[11],16.6 µM (active)
same,AC50,[12],18.6 µM (active)
same,IC50,[13],16.6 µM (active)
CCCC[N+]1(C)[C@@H]2CC(OC(=O)[C@H](CO)c3ccccc3)C[C@H]1[C@@H]1O[C@@H]12 (stereo not given in full),outcome,[8],inactive
same,outcome,[9],inactive
same,outcome,[10],inactive
same,outcome,[14],inactive
same,outcome,[11],inactive
same,outcome,[12],inactive
same,outcome,[13],inactive
C#C[C@]1(O)C=C[C@H]2[C@@H]3CCC4=CC(=O)CC[C@@H]4[C@H]3CC[C@@]21CC,outcome,[8],inactive
same,outcome,[9],inactive
same,outcome,[10],inactive
same,outcome,[14],inactive
same,outcome,[11],inactive
same,outcome,[12],inactive
COC[C@@H](NC(C)=O)C(=O)NCc1ccccc1,outcome,[8],inactive
same,outcome,[14],inactive
same,outcome,[11],inactive
same,outcome,[12],inactive
same,outcome,[13],inactive
